Laboratory results taken from PubChem BioAssay (NCATS).
Results filed as inconclusive are left out. Unless noted, calls come from the whole dose curve; as a rule, active = well fitted curve in either direction with a large enough effect (not every such curve was filed as active); inconclusive = small, poorly fitted or top-dose-only effect, or another doubt; inactive = flat fitted curve, though single readings scatter.

Key:
[1] = AP1 Signaling Pathway (AID 357); conditions: ME-180 AP-1-bla reporter, EGF-induced, beta-lactamase ratio, 5 h; at 17.2 µM (top of the series) unless noted;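 note: ME-180 reporter cells stimulated with EGF at its EC50 level; % is set by controls: 0 for no effect and ±100 for the full control effect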
Outline: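 A ratiometric CCF4 readout (405 nm excitation; 460 and 530 nm emission) quantified AP-1-driven beta-lactamase in ME-180 cells after 5 h with compound and EC50 EGF; AC50 values were derived for activators and inhibitors.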

[2] = NFAT Signaling Pathway (AID 444); conditions: Jurkat NFAT-bla M1, carbachol, beta-lactamase ratio, 5 h; at 17.2 µM (top of the series) unless noted;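 note: carbachol stimulus at about its EC50 of 1 µM final; % is set by controls: 0 for no effect and ±100 for the full control effect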
Outline: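 Jurkat cells carrying an NFAT-driven β-lactamase reporter and co-transfected muscarinic M1 receptor were treated with compound plus carbachol (1 uM final, an EC50 level) for 5 h at 37 °C. CCF4 loading followed for 1 h at RT; 460/530 nm ratio gave %activity.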

[3] = Stat Signaling Pathway (AID 446); conditions: ME-180 (cervical carcinoma) SIE beta-lactamase reporter, IL-6 stimulated, 5 h; at 17.2 µM (top of the series) unless noted;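 note: ME-180 cervical cancer cells given 40 pM IL-6 alongside compound; SIE-controlled beta-lactamase reporter measured as 460/530 nm FRET emission ratio; % is set by controls: 0 for no effect and ±100 for the full control effect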
Outline: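 Overnight-plated ME-180 cells bearing a STAT Inducible Element beta-lactamase reporter; 5 h co-exposure to compound and 40 pM IL-6; values normalized to 300 pM IL-6 and 125 nM JAK inhibitor controls.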

[4] = target: Glucocorticoid receptor (Homo sapiens) (UniProt P04150); assay: GR-GFP Redistribution (AID 450;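 active = compounds whose dose series gives a full or clear partial fitted curve of increased nuclear translocation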; note: potency is the fitted concentration of half-maximal effect); conditions: U2OS GR-GFP nuclear translocation, laser cytometry, 2 h; series mostly up to 20.6 µM
Sequence of Glucocorticoid receptor (Homo sapiens) (P04150 whole entry, looked up): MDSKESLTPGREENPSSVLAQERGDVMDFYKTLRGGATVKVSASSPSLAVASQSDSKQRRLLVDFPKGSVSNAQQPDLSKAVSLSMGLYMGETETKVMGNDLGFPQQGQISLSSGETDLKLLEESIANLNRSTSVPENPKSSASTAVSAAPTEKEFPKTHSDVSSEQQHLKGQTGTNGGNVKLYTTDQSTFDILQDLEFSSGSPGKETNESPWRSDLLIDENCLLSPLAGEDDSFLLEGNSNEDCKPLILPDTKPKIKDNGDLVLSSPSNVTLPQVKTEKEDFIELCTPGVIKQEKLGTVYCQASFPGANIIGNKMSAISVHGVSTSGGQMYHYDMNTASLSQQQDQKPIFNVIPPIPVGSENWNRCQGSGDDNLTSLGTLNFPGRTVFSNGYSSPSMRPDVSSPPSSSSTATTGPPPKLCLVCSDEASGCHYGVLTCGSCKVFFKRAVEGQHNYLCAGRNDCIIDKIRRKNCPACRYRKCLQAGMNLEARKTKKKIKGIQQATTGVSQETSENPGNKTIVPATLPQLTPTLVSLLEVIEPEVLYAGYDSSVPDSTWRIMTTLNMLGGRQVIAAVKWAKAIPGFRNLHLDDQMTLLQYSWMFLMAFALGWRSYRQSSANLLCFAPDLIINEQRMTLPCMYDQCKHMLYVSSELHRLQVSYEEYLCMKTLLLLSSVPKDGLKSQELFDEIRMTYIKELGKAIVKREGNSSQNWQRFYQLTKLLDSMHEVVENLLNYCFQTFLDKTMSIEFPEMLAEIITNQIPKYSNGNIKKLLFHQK

CCN(CC)CCN1C(=O)C(=O)/C(=C(/O)c2ccc(Cl)cc2)C1c1ccncc1 (stereo not drawn)
inactive: activity change, negative = inhibition [1] -3.59% | activity change, negative = inhibition [2] 22.9% | activity, negative = inhibition [3] 7.2% | Potency [4] > 20.6 µM

O=C(O)CC(C(=O)OCC1CCCO1)N1CCOCC1 (stereo not drawn)
inactive: activity change, negative = inhibition [1] 9.13% | activity change, negative = inhibition [2] -2.84% | activity, negative = inhibition [3] -0.575% | Potency [4] > 20.6 µM

CCCOC(=O)CSC1=C(C#N)C(c2ccccc2OC)C(C#N)C(=O)N1 (stereo not drawn)
inactive: activity change, negative = inhibition [1] -16.4% | activity change, negative = inhibition [2] 13.9% | activity, negative = inhibition [3] -22.7% | Potency [4] > 20.6 µM

CCCOc1ccc(/C(O)=C2/C(=O)C(=O)N(CCN3CCOCC3)C2c2ccccc2)cc1 (stereo not drawn)
inactive: activity change, negative = inhibition [1] -16.7% | activity change, negative = inhibition [2] 4.9% | activity, negative = inhibition [3] -4.33% | Potency [4] > 20.6 µM

CC(C)c1cc(NCCN2CCOCC2)n2c(nc3ccccc32)c1C#N
inactive: activity change, negative = inhibition [1] -4.92% | activity change, negative = inhibition [2] 6.15% | activity, negative = inhibition [3] 9.84% | Potency [4] > 20.6 µM

Cn1c(=NCC(O)COc2ccccc2)sc2ccccc21 (stereo not drawn)
inactive: activity change, negative = inhibition [1] -7.25% | activity change, negative = inhibition [2] -13.4% | activity, negative = inhibition [3] 8.49% | Potency [4] > 20.6 µM

N#C/C(C(=O)NCc1ccco1)=C1/SC(Cc2ccc(F)cc2)C(=O)N1c1ccccc1 (stereo not drawn)
inactive: activity change, negative = inhibition [1] 1.52% | activity change, negative = inhibition [2] -9.67% | activity, negative = inhibition [3] -22.9% | Potency [4] > 20.6 µM

Nc1ccc2cn[nH]c2c1
inactive: activity change, negative = inhibition [1] 4.71% | activity change, negative = inhibition [2] 2.08% | activity, negative = inhibition [3] 6.7% | Potency [4] > 20.6 µM

COc1ccc(Cl)cc1N=Cc1c(O)cc(C)oc1=O
inactive: activity change, negative = inhibition [1] -3.56% | activity change, negative = inhibition [2] -6.83% | activity, negative = inhibition [3] 5.26% | Potency [4] > 20.6 µM

Cc1cc(C)c2nc(SCCC#N)nc(C)c2c1
inactive: activity change, negative = inhibition [1] -4.73% | activity change, negative = inhibition [2] 11.8% | activity, negative = inhibition [3] 6.57% | Potency [4] > 20.6 µM

Cn1c(=O)[nH]c(=O)c2c1nc(Br)n2CCSc1nnnn1-c1ccccc1
inactive: activity change, negative = inhibition [1] -14.1% | activity change, negative = inhibition [2] 1.39% | activity, negative = inhibition [3] -8.23% | Potency [4] > 20.6 µM

CC1(C)CC(=O)C=C(NCc2ccncc2)C1
inactive: activity change, negative = inhibition [1] 10% | activity change, negative = inhibition [2] -8.43% | activity, negative = inhibition [3] 8.27% | Potency [4] > 20.6 µM

N/C(CCN1CCOCC1)=N/O
inactive: activity change, negative = inhibition [1] 18.7% | activity change, negative = inhibition [2] 2.54% | activity, negative = inhibition [3] -0.113% | Potency [4] > 20.6 µM

COC(=O)C1=C(C)N=C2SC(C)C(=O)N2C1c1ccc(C(=O)OC)cc1 (stereo not drawn)
inactive: activity change, negative = inhibition [1] -9.79% | activity change, negative = inhibition [2] -6.71% | activity, negative = inhibition [3] -11.1% | Potency [4] > 20.6 µM

O=C(NCc1ccccc1)c1ccc(=O)[nH]n1
inactive: activity change, negative = inhibition [1] 2.35% | activity change, negative = inhibition [2] -2.12% | activity, negative = inhibition [3] 5.54% | Potency [4] > 20.6 µM

Cc1nc(NCCO)c(C#N)c2c1COC(C)(C)C2
inactive: activity change, negative = inhibition [1] -5.08% | activity change, negative = inhibition [2] 2.21% | activity, negative = inhibition [3] 4.18% | Potency [4] > 20.6 µM

c1cncc(-c2nnc3sc(C4CCCCC4)nn23)c1
inactive: activity change, negative = inhibition [1] -18.8% | activity change, negative = inhibition [2] -20% | activity, negative = inhibition [3] -1.41% | Potency [4] > 20.6 µM

COc1cccc(-c2nn3c(-c4ccccn4)nnc3s2)c1
inactive: activity change, negative = inhibition [1] -5.18% | activity change, negative = inhibition [2] -17% | activity, negative = inhibition [3] 9.86% | Potency [4] > 20.6 µM

CSc1nc2[nH]c3c(c2c2nncn12)CC(C)(C)OC3
inactive: activity change, negative = inhibition [1] -4.3% | activity change, negative = inhibition [2] -1.24% | activity, negative = inhibition [3] 7.21% | Potency [4] > 20.6 µM

CCCOc1ccc(/C(O)=C2/C(=O)C(=O)N(CCN(C)C)C2c2ccncc2)cc1 (stereo not drawn)
inactive: activity change, negative = inhibition [1] -5.87% | activity change, negative = inhibition [2] 4.76% | activity, negative = inhibition [3] 5.47% | Potency [4] > 20.6 µM

Cn1c(=O)n(CC(=O)Nc2ccccc2)c2ccccc21
inactive: activity change, negative = inhibition [1] -5.57% | activity change, negative = inhibition [2] -4.15% | activity, negative = inhibition [3] -7.48% | Potency [4] > 20.6 µM

N#C/C(C(=O)NCc1ccccc1)=C1\SC(CCO)C(=O)N1c1ccccc1 (stereo not drawn)
inactive: activity change, negative = inhibition [1] -9.75% | activity change, negative = inhibition [2] 10.3% | activity, negative = inhibition [3] -2.91% | Potency [4] > 20.6 µM

Cc1c(/C(O)=C2/C(=O)C(=O)N(CCCN3CCOCC3)C2c2ccncc2)cnn1-c1ccccc1 (stereo not drawn)
inactive: activity change, negative = inhibition [1] 5.29% | activity change, negative = inhibition [2] -3.84% | activity, negative = inhibition [3] 5.14% | Potency [4] > 20.6 µM

O=C(Cc1ccc(Cl)cc1)Nc1cccc(-c2nnc(-c3ccco3)o2)c1
inactive: activity change, negative = inhibition [1] -5.69% | activity change, negative = inhibition [2] 11.3% | activity, negative = inhibition [3] -1.67% | Potency [4] > 20.6 µM

COc1ccccc1-c1c(C)oc2c(CN3CCN(C)CC3)c(O)ccc2c1=O
inactive: activity change, negative = inhibition [1] 1.13% | activity change, negative = inhibition [2] 5.13% | activity, negative = inhibition [3] 4.08% | Potency [4] > 20.6 µM

CC(=O)C1=C(O)C(=O)N(c2ccc(C(=O)O)cc2)C1c1ccccc1 (stereo not drawn)
inactive: activity change, negative = inhibition [1] 5.75% | activity change, negative = inhibition [2] -2% | activity, negative = inhibition [3] 0.835% | Potency [4] > 20.6 µM

CCOC(=O)c1ccc(NC(=O)COc2ccccc2OC)cc1
inactive: activity change, negative = inhibition [1] -16.3% | activity change, negative = inhibition [2] 0.388% | activity, negative = inhibition [3] 2.17% | Potency [4] > 20.6 µM

COc1ccc(CN(C)CCc2ccccn2)c(OC)c1OC
inactive: activity change, negative = inhibition [1] -14.2% | activity change, negative = inhibition [2] -17.4% | activity, negative = inhibition [3] 11.1% | Potency [4] > 20.6 µM

C(=N\n1cnnc1)/c1cccnc1
inactive: activity change, negative = inhibition [1] -4.05% | activity change, negative = inhibition [2] -13.4% | activity, negative = inhibition [3] 12.5% | Potency [4] > 20.6 µM

O=C(c1ccc(-n2cnnn2)cc1)N1CCOCC1
inactive: activity change, negative = inhibition [1] 10.3% | activity change, negative = inhibition [2] -0.0644% | activity, negative = inhibition [3] 12.1% | Potency [4] > 20.6 µM

COC(=O)c1ccc(=O)n(Cc2ccc3c(c2)OCO3)c1
inactive: activity change, negative = inhibition [1] -0.911% | activity change, negative = inhibition [2] 6.79% | activity, negative = inhibition [3] -1.86% | Potency [4] > 20.6 µM

CCOC(=O)c1n[nH]c2ccccc12
inactive: activity change, negative = inhibition [1] 7.22% | activity change, negative = inhibition [2] 0.11% | activity, negative = inhibition [3] -6.98% | Potency [4] > 20.6 µM

c1ccc(-c2nnc3sc(Cc4cccs4)nn23)cc1
inactive: activity change, negative = inhibition [1] -13.7% | activity change, negative = inhibition [2] -18.2% | activity, negative = inhibition [3] 16.7% | Potency [4] > 20.6 µM

O=C(c1ccco1)N1CCN(CCOCCOc2cccc3ccccc23)CC1
inactive: activity change, negative = inhibition [1] 1.08% | activity change, negative = inhibition [2] -2.55% | activity, negative = inhibition [3] -10% | Potency [4] > 20.6 µM

O=C(NC1CCCCC1)[C@H](O)[C@@H](O)C(=O)NC1CCCCC1
inactive: activity change, negative = inhibition [1] 8.04% | activity change, negative = inhibition [2] 0.354% | activity, negative = inhibition [3] 4.25% | Potency [4] > 20.6 µM

O=c1/c(=C/c2ccccn2)sc2n1CN(c1ccccc1)CN=2
inactive: activity change, negative = inhibition [1] 0.239% | activity change, negative = inhibition [2] -24.9% | activity, negative = inhibition [3] 5.04% | Potency [4] > 20.6 µM

Cc1cc(C)nc(NC2=NCC(=O)N2c2ccccc2)n1
inactive: activity change, negative = inhibition [1] 13.1% | activity change, negative = inhibition [2] -8.71% | activity, negative = inhibition [3] 9% | Potency [4] > 20.6 µM
